Results reported in PubChem BioAssay (EPA / NIEHS).
Results filed as inconclusive are left out. Activity calls are given as the source filed them. How the source made its calls, unless noted: active means hit-call score of the fitted dose curve at least 0.9, where 1 is the maximum; inactive means score below 0.9.

What was measured:
[1] = CCTE_Shafer_MEA_dev_spike_duration_mean: CCTE's Neural Network Formation Assay for Mean Spike Duration, Shafer Lab (AID 2284051);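 further: mean network spike duration pooled as area under curve over DIV 5 to 12 recordings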
Method in brief: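 With DMSO as baseline, loss of mean network spike duration was scored from extracellular recordings of rat cortical neurons on MEA plates. Exposure spanned plating to DIV 12; the four recording days were collapsed into one AUC value.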

[2] = CCTE_Shafer_MEA_dev_network_spike_duration_std: CCTE's Neural Network Formation Assay for Standard Deviation of Network Spike Duration, Shafer Lab (AID 2284052);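 further: area under curve of spike duration SD across recording days 5 to 12; hits are decreases in network spike duration SD versus DMSO vehicle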
Method in brief: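 Developing networks of rat cortical neurons were exposed over twelve days in vitro on 48-well MEA plates. Trapezoidal AUC of recordings (DIV 5–12) was analysed for signal loss relative to DMSO vehicle.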

[3] = CCTE_Shafer_MEA_dev_per_network_spike_spike_number_mean: CCTE's Neural Network Formation Assay for Mean Number of Spikes in a Network Spike, Shafer Lab (AID 2284053)
Method in brief: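 First, rat cortical cells (1.5 x 10^5/well) were seeded onto MEA wells; second, dosing began at plating and was refreshed on DIV 5 and 9; finally, network-spike spike counts across DIV 5–12 were summarized as AUC.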

[4] = CCTE_Shafer_MEA_dev_per_network_spike_spike_percent: CCTE's Neural Network Formation Assay for Percent of Spikes in a Network Spike, Shafer Lab (AID 2284054)
Method in brief: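 Rat primary cortical cultures, 1.5 x 10^5 cells/well on MEA. Continuous compound exposure d0–12, medium/compound renewed DIV 5, 9. Network-spike spike % (0.05 s peak window), AUC over 4 recordings, DMSO baseline.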

[5] = CCTE_Shafer_MEA_dev_LDH: CCTE's Lactate Dehydrogenase Assay for Cytotoxicity in the Neural Network Formation Assay, Shafer Lab (AID 2284068; active means hit-call score of the fitted dose curve at least 0.9, where 1 is the maximum;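 further: exposure for twelve days from plating with re-dosing on DIV 5 and 9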)
Method in brief: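 Developing rat cortical networks on MEA plates are exposed to compound for 12 days from plating. LDH activity is measured spectrophotometrically, with DMSO as baseline.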

[6] = CCTE_Shafer_MEA_dev_AB: CCTE's Alamar Blue Assay for Cytotoxicity in the Neural Network Formation Assay, Shafer Lab (AID 2284083; active means hit-call score of the fitted dose curve at least 0.9, where 1 is the maximum;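 further: resazurin reduction fluorescence as viability of cultured neurons; twelve days of exposure from plating with re-dosing on DIV 5 and 9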)
Method in brief: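 Cytotoxicity companion to the developmental MEA: primary rat cortical neurons, 12-day exposure starting day 0, compound refreshed DIV 5 and 9; resazurin fluorescence, fitted against DMSO vehicle.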

[7] = CCTE_Shafer_MEA_acute_LDH: CCTE's Lactate Dehydrogenase Assay for Cytotoxicity in the Neural Acute Assay, Shafer Lab (AID 2284086; active means hit-call score of the fitted dose curve at least 0.9, where 1 is the maximum;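 further: active means LDH release rises above DMSO vehicle level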)
Method in brief: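 Medium from rat cortical neuron MEA cultures sampled right after the 40 min compound-exposure recording; released LDH measured by absorbance at 490 nm. Analyzed as signal gain relative to DMSO.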

[8] = CCTE_Shafer_MEA_dev_mutual_information_norm: CCTE's Neural Network Formation Assay for Mutual Information Normalization, Shafer Lab (AID 2284091)
Method in brief: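 Developing rat cortical networks on 16-electrode MEA wells are treated throughout formation (DIV 0–12). Shared electrode information is recorded four times, converted to area-under-curve, and fitted for decreases against DMSO vehicle.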

[9] = CCTE_Mundy_HCI_Cortical_Synap_Neur_Matur_NeuriteSpotCountPerNeuriteLength: CCTE's Synaptogenesis and Neurite Maturation Assay in rat cortical cells for Neurite Spot Count per Neurite Length, Mundy Lab (AID 2284210)
Method in brief: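 Primary rat cortical neurons, compound exposure DIV 7–12, 288.33 h endpoint. Hoechst, anti-MAP2 and anti-synaptophysin labelling; neurite-associated puncta per neurite length scored by automated imaging relative to DMSO controls.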

[10] = CCTE_Mundy_HCI_Cortical_Synap_Neur_Matur_BPCount: CCTE's Synaptogenesis and Neurite Maturation Assay in rat cortical cells for Branch Point Count, Mundy Lab (AID 2284211)
Method in brief: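 Rat primary cortical cultures, AraC added DIV 5; chemicals dosed DIV 7 through DIV 12. Fixed cells stained for MAP2, synaptophysin and Hoechst; neurite branch points counted by automated high-content imaging, fitted relative to DMSO.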

[11] = CCTE_Mundy_HCI_Cortical_NOG_NeuriteCount: CCTE's Neurite Outgrowth Assay in rat cortical cells for Neurite Count, Mundy Lab (AID 2284212);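 further: cells fixed about two days after chemical exposure began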
Method in brief: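 Neurite number per cell from high-content imaging of betaIII-tubulin immunostaining, with Hoechst nuclear counterstain.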

[12] = CCTE_Mundy_HCI_Cortical_NOG_NeuriteLength: CCTE's Neurite Outgrowth Assay in rat cortical cells for Neurite Length, Mundy Lab (AID 2284213)
Method in brief: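 Neurite length was read by high-content imaging of βIII-tubulin-labelled neurites in rat primary cortical cultures. Activity was fitted relative to DMSO.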

[13] = CCTE_Mundy_HCI_Cortical_Synap_Neur_Matur_NeuriteLength: CCTE's Synaptogenesis and Neurite Maturation Assay in rat cortical cells for Neurite Length, Mundy Lab (AID 2284214)
Method in brief: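 Rat primary cortical cultures, AraC added DIV 5, dosed DIV 7 through DIV 12 […]. Fixed, MAP2/synaptophysin immunostained with Hoechst; neurite length by high-content imaging, fitted in positive direction versus DMSO.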

[14] = CCTE_Mundy_HCI_Cortical_Synap_Neur_Matur_SynapseCount: CCTE's Synaptogenesis and Neurite Maturation Assay in rat cortical cells for Synapse Count, Mundy Lab (AID 2284218)
Method in brief: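 Rat primary cortical cultures, AraC at DIV 5, chemical dosing DIV 7 to DIV 12 (288.33 h). Fixed cells stained for MAP2, synaptophysin and Hoechst; synapses per neuron counted by high-content imaging, loss of signal versus DMSO.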

[15] = CCTE_Mundy_HCI_Cortical_Synap_Neur_Matur_NeuriteCount: CCTE's Synaptogenesis and Neurite Maturation Assay in rat cortical cells for Neurite Count, Mundy Lab (AID 2284222);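 further: exposure from day 7 to day 12 in vitro with readout at day 12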
Method in brief: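 In this multiplexed morphology readout, rat primary cortical neurons are fixed at DIV 12 following dosing at DIV 7 and stained for MAP2, synaptophysin and nuclei. High-content image analysis yields neurite count.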

[16] = CCTE_Mundy_HCI_Cortical_Synap_Neur_Matur_CellBodySpotCount: CCTE's Synaptogenesis and Neurite Maturation Assay in rat cortical cells for Cell Body Spot Count, Mundy Lab (AID 2284223)
Method in brief: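 Rat cortical neurons; AraC @ DIV 5; dose + media change DIV 7; fix DIV 12; anti-MAP2/anti-synaptophysin IF, Hoechst; HCI count of soma synaptophysin puncta/neuron; DMSO = negative control.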

[17] = CCTE_Mundy_HCI_Cortical_NOG_BPCount: CCTE's Neurite Outgrowth Assay in rat cortical cells for Branch Point Count, Mundy Lab (AID 2284237)
Method in brief: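 Measured 50.33 h after dosing, this morphology endpoint uses rat primary cortical cultures labelled for betaIII-tubulin. Branch points are quantified by high-content imaging, with DMSO as negative control and baseline.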

[18] = CCTE_Mundy_HCI_hNP1_Casp3_7: CCTE's Caspase-Glo 3/7 Assay in human neuroprogenitor cells for Apoptosis, Mundy Lab (AID 2284240)
Method in brief: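 Apoptosis is scored by activated caspase-3/7 luminescence in WA09-derived neural progenitor cells, measured 26.5 h after chemical dosing. Values represent gain of signal relative to DMSO vehicle.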

[19] = CCTE_Mundy_HCI_hNP1_CellTiter: CCTE's Cell Titer-Glo 2 Assay in human neuroprogenitor cells for Viability, Mundy Lab (AID 2284241; active means hit-call score of the fitted dose curve at least 0.9, where 1 is the maximum)
Method in brief: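 Human neural progenitor cells (hNP1, WA09-derived) were plated on poly-L-ornithine/laminin and grown 40 to 44 hours at 37 °C, 5% CO2 before chemical addition. Twenty-four hours later, ATP was measured by CellTiter-Glo luminescence; loss of signal versus DMSO indicates reduced viability.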

[20] = CCTE_Mundy_HCI_Cortical_Synap_Neur_Matur_NeuronCount: CCTE's Synaptogenesis and Neurite Maturation Assay in rat cortical cells for Neuron Count, Mundy Lab (AID 2284242; active means hit-call score of the fitted dose curve at least 0.9, where 1 is the maximum)
Method in brief: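 Rat primary cortical cells, AraC added at DIV 5, dosed with media change from DIV 7 to DIV 12. Fixed, Hoechst-stained and immunolabelled for MAP2 and synaptophysin; neuron number counted by high-content imaging, loss fitted versus DMSO.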

[21] = CCTE_Mundy_HCI_iCellGluta_NOG_NeuriteLength: CCTE's Neurite Outgrowth Assay in iCellGluta cells for Neurite Length, Mundy Lab (AID 2284318; active means hit-call score of the fitted dose curve at least 0.9, where 1 is the maximum)
Method in brief: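 Automated high-content imaging of betaIII-tubulin (Alexa Fluor-488) and Hoechst-stained cells gave neurite length, normalized to the DMSO baseline.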

[22] = CCTE_Mundy_HCI_iCellGluta_NOG_NeuriteCount: CCTE's Neurite Outgrowth Assay in iCellGluta cells for Neurite Count, Mundy Lab (AID 2284342; active means hit-call score of the fitted dose curve at least 0.9, where 1 is the maximum;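 further: chemical exposure about 48 hours starting 2 hours after plating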)

Measured: outcome

C#CCN(C)[C@H](C)Cc1ccccc1
inactive: all assays above
